Measurements: PubChem BioAssay AID463173 (ICCB-Longwood Screening Facility, Harvard Medical School, 2010)
Screen size: about 52,000 compounds; about 4,300 (8.3%) were called active. This is one part of a sample in which actives are shown more often than they occur. Unmarked numbers belong to inactive results. Rule as the data show it: active = survival mostly below about 52% (no sharp cut-off); inactive = mostly above about 56%.

System: DeltatarO mutant
Assay: growth inhibition of S. aureus wild type versus tarO mutant, primary screen, teichoic acid synthesis inhibitors, RN4220, OD600 (AID 463173)
Conditions: OD600, 18 h, hits give low values, screened at 18.75 µg/mL (by protocol)

First: CCOC(=O)CC(NC(=O)CCc1c(C)nc2ncnn2c1C)c1ccc(OC(C)C)cc1 (stereo unspecified)
Second: CCc1nn2c(=O)cc(COC(=O)c3ccccc3NC(=O)COc3ccc(C)c(C)c3)nc2s1
The survival of the first is higher: 114% for the first, 87% for the second.

First: Cc1ccc(Cn2c(C(=O)Nc3ccc(Cl)cc3)cc3sccc32)cc1
Second: Cc1ccc(-c2nnc(SCC(=O)c3ccc(Cl)cc3)n2-c2ccccc2)cc1
The survival of the first is higher: 112% for the first, 85% for the second.

Compared with CC(=O)c1c(C)n(-c2ccc(Cl)cc2)c2ccc(OC(=O)COc3ccccc3)cc12, CCOc1ccc(-c2nnc(SCC(=O)c3ccc(F)cc3)n2-c2ccccc2)cc1 is higher in survival: 63% for the first, 168% for the second.

Going from CCn1c(CNc2nc(-c3ccccc3)cs2)nnc1SCC(=O)c1ccc(OC)cc1 to Cn1c(CNc2nc(-c3ccccc3)cs2)nnc1SCC(=O)OC1CCCCC1, the survival falls from 87% to 73%.

Compared with CSc1ccc(CCNC(=O)c2ccc3c(Cl)c4c(nc3c2)CCCC4)cc1, CSc1ccc(CCNC(=O)c2ccc(-c3nc(COc4ccc(C)cc4)c(C)o3)cc2)cc1 is higher in survival: 64% for the first, 82% for the second.

Compared with CCCOC(=O)c1ccc2c(c1)C(=O)N(c1ccccc1)C2=O, CCN1C(=O)c2ccccc2S(=O)(=O)c2ccc(C(=O)NCc3ccc(C)cc3)cc21 is lower in survival: 78% for the first, 61% for the second.

Going from O=C(NCc1ccc2c(c1)OCO2)c1ccc2c(c1)N(Cc1ccccc1)C(=O)c1ccccc1S2=O (stereo unspecified) to CCOc1ccc(NC(=O)Cn2c(=O)n(-c3ccccc3)c(=O)c3ccc(C(=O)NCc4ccc5c(c4)OCO5)cc32)cc1, the survival rises from 83% to 107%.

Going from CC(CNC(=O)c1ccc(Cn2c(SCc3ccccc3)nc3cccnc32)cc1)c1ccccc1 (stereo unspecified) to CCc1c(-c2ccccc2)nc2ccccc2c1C(=O)NCCc1ccccc1, the survival rises from 69% to 70%.

Going from O=C(O)CN1CCCCC1 to COc1cccc(C(=O)N2CCCCC2CCN2CCCCC2)c1 (stereo unspecified), the survival falls from 89% to 83%.

Compared with O=C(c1ccco1)n1nc(-c2ccccc2)nc1NCc1ccccc1Cl, O=C(c1ccco1)n1nc(-c2ccccc2)nc1NCc1ccc(Cl)cc1 is lower in survival: 96% for the first, 91% for the second.

Going from O=C(c1ccc(F)cc1)n1nc(-c2ccc(Cl)cc2)nc1NCc1ccco1 to COc1ccc(C(=O)n2nc(-c3ccc(Cl)cc3)nc2NCc2ccco2)cc1, the survival rises from 70% to 115%.

First: O=C(c1ccco1)n1nc(-c2ccc(Cl)cc2)nc1NCc1ccc(F)cc1
Second: O=C(c1ccco1)n1nc(-c2ccc(Cl)cc2)nc1NCc1ccccc1
The survival of the first is higher: 80% for the first, 74% for the second.

Compared with Cc1ccc2onc(CNC(=O)NCc3ccc(Cl)cc3)c2c1, O=C(CN1C(=O)COc2ccc(S(=O)(=O)N3CCCCC3)cc21)NCc1ccc(Cl)cc1 is lower in survival: 77% for the first, 64% for the second.

Going from FC(F)(F)COc1nc(OCC(F)(F)F)nc(N(c2ccccc2)c2ccccc2)n1 to O=c1[nH]c2ccccc2nc1/C=C(\O)c1ccccc1, the survival rises from 71% to 83%.

First: O=C(CCCCn1c(=O)c2ccccc2n(Cc2ccccc2Cl)c1=O)NCc1ccc2c(c1)OCO2
Second: Cc1ccccc1CNC(=O)CCCn1c(=O)c2cccn2c2ccccc21
The survival of the first is higher: 78% for the first, 68% for the second.

First: COc1ccc(S(=O)(=O)c2c(Nc3c(C)cccc3C)sc(C(=O)c3ccc(F)cc3)c2N)cc1
Second: CCOC(=O)c1ccc(CN(Cc2ccccc2C)S(=O)(=O)c2ccc(C(C)(C)C)cc2)cc1
The survival of the first is higher: 98% for the first, 83% for the second.

Going from Cc1ccc(C)c(S(=O)(=O)c2nnn3c2nc(N2CCCCC2)c2sccc23)c1 to CCc1nn(CC(=O)N2CCCCC2)c(=O)c2cc3sccc3n12, the survival rises from 60% to 65%.

First: NC(=O)NC(=O)c1nc2nonc2[nH]c1=O
Second: CCOC(=O)c1ccc(NC(=O)c2nn(C)c3c2COc2ccccc2-3)cc1
The survival of the first is lower: 91% for the first, 106% for the second.

Compared with Cc1cccc(OC2CCS(=O)(=O)C2)c1 (stereo unspecified), COc1ccc(C)cc1Nc1c2c(nc3ccccc13)CCC2 is lower in survival: 87% for the first, 85% for the second.

Going from COc1ccc(C2=C(C)C(=NCCCN3CCN(c4cc(Cl)ccc4C)CC3)NS2(=O)=O)cc1 to COc1ccc(Cn2c(=O)c3cccnc3n(CC(=O)Nc3c(C)cc(C)cc3C)c2=O)cc1, the survival rises from 59% to 87%.

N#CC(C#N)=Cc1cn(CCCOc2ccccc2Cl)c2ccccc12 and COc1ccccc1CNC(=O)CCCn1c(=O)c2cccn2c2ccccc21 are the same in survival: 76% for the first, 76% for the second.

Going from CCn1c(SCC(=O)c2ccc([N+](=O)[O-])cc2)nnc1-c1ccc(Cl)cc1 to CCn1c(SCC(=O)c2ccccc2)nnc1-c1ccco1, the survival rises from 70% to 86%.

Going from Cc1ccc(C(=O)CSc2nnc(-c3ccccc3)n2-c2ccccc2)cc1 to O=C(CSc1nnc(-c2ccc(Br)cc2)n1-c1ccccc1)c1ccccc1, the survival falls from 99% to 69%.

Going from Cn1c(SCC(=O)c2ccc(F)cc2)nnc1-c1ccccc1Br to COc1ccccc1-c1nnc(SCC(=O)OC(C)C)n1-c1ccccc1, the survival rises from 57% to 92%.

Going from CCCCNC(=O)CSc1nc(-c2ccc(OC)cc2)cc(C(F)(F)F)n1 to CCc1c(C)nc2cc(-c3cc(OC)cc(OC)c3)nn2c1NCCO, the survival rises from 66% to 95%.

Compared with Cc1oc2c(c(C)cc3oc(=O)c(CC(=O)NCc4ccc(F)cc4)c(C)c32)c1C, Cc1ccc(CNC(=O)c2c(-c3ccc(F)cc3F)noc2C)o1 is lower in survival: 89% for the first, 77% for the second.

Going from CC(=O)N1c2ccccc2C(=O)C1N1CCN(c2cccc(C(F)(F)F)c2)CC1 (stereo unspecified) to O=C(CN1C(=O)CCSc2ccccc21)Nc1ccccc1F, the survival falls from 91% to 85%.

Going from O=C(c1ccc(F)cc1)N1c2nc(-c3ccco3)nn2C2(CCCCC2)[C@@H]2CCCC[C@@H]21 to O=C(c1ccccc1)N1c2nc(-c3ccco3)nn2C2(CCCCC2)[C@@H]2CCCC[C@@H]21, the survival rises from 53% to 62%.

First: COc1cccc(NC(=O)CSc2nc(=O)n(Cc3ccco3)c3c2CCC3)c1
Second: COc1ccc(OC)c(Nc2c3c(nc4ccccc24)CCC3)c1
The survival of the first is lower: 90% for the first, 94% for the second.

First: Cc1c(Cl)cccc1NC(=O)CCN1C(=O)c2ccccc2Sc2ncccc21
Second: O=C(CCCn1c(=O)c2cccn2c2cccnc21)NCc1ccccc1Br
The survival of the first is lower: 78% for the first, 130% for the second.

Going from CCOc1ccc(C(=O)Cn2c(=O)n3nc(CCn4nc(C)cc4C)nc3c3cc(OC)c(OC)cc32)cc1 to COc1ccc(Br)cc1CNC(=O)CCCn1c(=O)c2cccn2c2cccnc21, the survival rises from 98% to 106%.

Compared with Fc1ccc(Nc2c3c(nc4ccccc24)CCC3)cc1, COc1ccc(Nc2c3c(nc4ccccc24)CCC3)cc1Cl is lower in survival: 69% for the first, 59% for the second.

Going from Cc1ccc(C(=O)c2cn(CC(=O)NCc3ccccc3)c3nc(C)ccc3c2=O)cc1 to CC1CCN(S(=O)(=O)c2ccc3c(ccc(=O)n3CC(=O)NCc3ccccc3)c2)CC1, the survival falls from 95% to 49%.

Going from CCCCN(CC)C(=O)CCn1c(=O)c2cccn2c2cccnc21 to CN(C)CCNC(=O)CCCn1c(=O)c2cccn2c2ccccc21, the survival falls from 70% to 64%.

Compared with CCc1ccc(NC(=O)C2CCN(c3nn4c(=O)cc(C)nc4s3)CC2)cc1, CC(=O)Nc1ccc(NC(=O)Cn2c(=O)ccc3cc(S(=O)(=O)N4CCC(C)CC4)ccc32)cc1 is lower in survival: 101% for the first, 84% for the second.

Compared with O=C(CSC1=Nc2ccccc2N=C(c2ccc(F)cc2)C1)NCc1ccc(Cl)cc1, CC1CCN(S(=O)(=O)c2ccc3c(ccc(=O)n3CC(=O)NCc3ccc(Cl)cc3)c2)CC1 is higher in survival: 72% for the first, 75% for the second.

Going from Cc1ccc(NC(=O)Cn2c(=O)ccc3cc(S(=O)(=O)N4CCC(C)CC4)ccc32)cc1Cl to CCCNC(=O)N1CCN(S(=O)(=O)c2ccc3c(ccn3C)c2)CC1, the survival rises from 74% to 83%.

With Cn1c(CNc2nc(-c3ccccc3)cs2)nnc1SCC(=O)c1ccccc1 the survival was 51% (active).
O=C(c1ccccc1)n1nc(-c2ccc(Cl)cc2)nc1NCc1ccco1 was tested, and the survival was 23% (active).
In the case of O=C(c1ccc(F)cc1)n1nc(-c2ccccc2)nc1NCc1ccco1, the survival was 18% (active).
O=C(c1ccc(Cl)cc1)n1nc(-c2ccccc2)nc1NCc1ccco1 was tested, and the survival was 29% (active).
O=c1[nH]c2nonc2nc1/C=C(\O)c1ccccc1 was tested, and the survival was 15% (active).
O=C(CSc1nnc(-c2ccccc2Br)n1-c1ccccc1)c1ccc(F)cc1 was tested, and the survival was 17% (active).
For CCn1c(SCC(=O)c2ccccc2)nnc1-c1cccc(Cl)c1, the survival was 39% (active).
For COc1ccccc1-c1nnc(SCC(=O)c2ccc(F)cc2)n1-c1ccccc1, the survival was 6% (active).
For COc1ccccc1-c1nnc(SCC(=O)c2ccc(Cl)cc2)n1-c1ccccc1, the survival was 1% (active).
With Cc1ccc(C(=O)N2c3nc(-c4ccco4)nn3C3(CCCCC3)[C@@H]3CCCC[C@@H]32)cc1 the survival was 59% (active).
For Cc1ccc(Nc2c3c(nc4ccccc24)CCC3)cc1F, the survival was 2% (active).
Cc1ccc2nc3c(c(Nc4ccc(C)c(C)c4)c2c1)CCC3 was tested, and the survival was 38% (active).
For O=C(CCCn1c(=O)c2cccn2c2ccccc21)NCc1ccccc1Br, the survival was 43% (active).
In the case of COc1ccc(Br)cc1CNC(=O)CCCn1c(=O)c2cccn2c2ccccc21, the survival was 39% (active).
In the case of CCCCN(CC)C(=O)CCCn1c(=O)c2cccn2c2ccccc21, the survival was 49% (active).
For Cc1ccc(CNC(=O)Cn2c(=O)ccc3cc(S(=O)(=O)N4CCC(C)CC4)ccc32)cc1, the survival was 37% (active).
For CC1CCN(S(=O)(=O)c2ccc3c(ccc(=O)n3CC(=O)Nc3ccc(C(C)C)cc3)c2)CC1, the survival was 0% (active).
